target: Mitogen-activated protein kinase 3 (Homo sapiens) (UniProt P27361); assay: ERK1 kinase inhibitors, dose response, selectivity assay for Dyrk1A inhibitor NFAT project, biochemical, ADP-Glo luminescence, cherry pick, set 2 (AID 602295); details: 120 min; series mostly up to 10 µM; activity change, negative = inhibition: at the top concentration
Sequence (P27361 whole entry, looked up): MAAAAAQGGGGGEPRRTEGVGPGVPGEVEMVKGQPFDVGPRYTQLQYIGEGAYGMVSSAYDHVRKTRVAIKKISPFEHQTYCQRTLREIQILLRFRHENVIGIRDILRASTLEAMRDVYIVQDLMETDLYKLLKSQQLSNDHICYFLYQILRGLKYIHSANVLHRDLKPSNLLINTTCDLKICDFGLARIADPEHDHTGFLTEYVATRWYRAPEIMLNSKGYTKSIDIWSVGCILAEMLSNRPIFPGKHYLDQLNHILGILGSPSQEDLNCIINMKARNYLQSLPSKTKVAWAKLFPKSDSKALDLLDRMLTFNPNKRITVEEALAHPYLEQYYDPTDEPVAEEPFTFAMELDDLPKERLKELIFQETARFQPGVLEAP

Activity change, negative = inhibition, inactive:
CC(=O)Nc1ccc(Nc2cc(C)nc3c(-c4ccccc4)cnn23)cc1 -6.73%, c1cc(-c2ccc3c(c2)OCO3)nc(Nc2ccc3c(c2)OCO3)n1 16.3%, Cc1ccsc1CN(C)c1ncnc2ccc(-c3ccc(CO)o3)cc12 8.68%, O=C(CSc1nnnn1-c1ccc(O)cc1)Nc1ccc(N2CCOCC2)c(Cl)c1 14.9%, CCN(Cc1cccs1)c1ncnc2ccc(-c3ccc4c(c3)OCO4)cc12 13.5%, Cc1noc(CN(C)c2ncnc3ccc(-c4ccc5c(c4)OCO5)cc23)n1 24.3%, c1cncc(CNc2nccc(-c3ccc4c(c3)OCO4)n2)c1 17.8%, Cc1ccsc1CN(C)c1ncnc2ccc(-c3ccoc3)cc12 9.45%, FC(F)(F)c1cccc(Nc2nccc(-c3ccc4c(c3)OCO4)n2)c1 5.81%, Cc1noc(NS(=O)(=O)c2ccc(NC(=O)c3oc4ccc(Cl)cc4c3C)cc2)c1C -10.1%, O=C(Nc1nc(-c2ccncc2)cs1)c1ccco1 -15.8%, CN(C)S(=O)(=O)c1ccc(Cl)c(C(=O)Nc2cccc3ncccc23)c1 4.43%, COc1ccc2c(Cl)c(C(=O)NCc3ccco3)sc2c1 13.3%, c1nc(NCC2CCCC2)c2cc(-c3ccc4c(c3)OCO4)ccc2n1 13.2%, Cc1ccnc(NC(=O)c2cccc(S(=O)(=O)N3CCN(c4ccccc4)CC3)c2)c1 5.59%, COc1ccc(-c2nccc(NCc3ccc(C)cc3)n2)cc1 -1%, CCOC(=O)c1ccc2ncc(C(=O)OCC)c(Nc3ccc(N4CCOCC4)cc3)c2c1 -13.7%, Cc1cc(NCCCn2ccnc2)n2ncc(-c3ccc(Cl)cc3)c2n1 19.3%, c1cncc(CNc2ccnc(-c3ccc4[nH]ncc4c3)n2)c1 8.55%, Clc1ccc(CNc2nccc(-c3ccc4c(c3)OCO4)n2)cc1Cl 33.6%, c1csc(CNc2ncnc3ccc(-c4ccoc4)cc23)c1 37.5%, Cc1ccc(CNc2ncnc3ccc(-c4ccoc4C)cc23)o1 -4.8%, COc1cccc(Nc2ncnc3sc(C)cc23)c1 -2.65%, CCN1CCN(Cc2ccc(NC(=O)c3ccc(C)c(NC(=O)N4CCNC4=O)c3)cc2C(F)(F)F)CC1 4.17%, COc1ccc(-c2[nH]ncc2-c2ccc3c(c2)OCCO3)c(O)c1 1.76%, COc1cccc(Nc2nc(-c3ccc(O)cc3)cs2)c1 18.6%, Clc1ccc(CNc2nccc(-c3ccc4c(c3)OCCO4)n2)cc1Cl 31.5%, c1cncc(-c2nc(NCc3ccco3)c3ccccc3n2)c1 -18.8%, CN(Cc1cccs1)c1ncnc2ccc(-c3ccc4c(c3)OCO4)cc12 19.4%, Cc1c(-c2ccnc(NCc3ccc(Cl)cc3)n2)sc(=O)n1C 18.4%, Fc1cccc(Nc2nc(-c3ccncc3)nc3ccccc23)c1 10.8%, COc1ccc(C(=O)c2sc(Nc3ccccc3F)nc2N)cc1 -20.3%, O=C(Nc1nc2c(s1)CCCC2)c1ccc(N2C(=O)CCC2=O)cc1 13%

Reference: PubChem BioAssay AID602295 (Broad Institute, 2012)
